Test results from PubChem BioAssay (NCATS).
Results filed as inconclusive are left out. The source made the active and inactive calls. The call rests on the fitted dose curve; in most records, active means well fitted inhibition curve with a large enough effect; inconclusive means small, poorly fitted or top-dose-only effect; inactive means flat fitted curve, though single readings scatter.

Assays:
Assay in all cases: qHTS profiling for inhibitors of Plasmodium falciparum proliferation (AID 504749); further: nearly all actives have a fitted effect of over 60% in size
CP185 = conditions: P. falciparum in erythrocytes, SYBR Green DNA, 72 h; series mostly up to 28.7 µM
Summary of the method: (§1)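 P. falciparum-infected erythrocytes (0.3% parasitemia, 2.5% hematocrit) incubated with compound 72 h at 37 C, 5% CO2. Parasite DNA detected by SYBR Green after lysis, overnight at room temperature; normalised to 0.29 uM artemisinin and DMSO.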

CP191 = conditions: P. falciparum in erythrocytes, SYBR Green DNA, 72 h; series mostly up to 28.7 µM
Summary of the method: as §1

CP192 = conditions: P. falciparum in erythrocytes, SYBR Green DNA, 72 h; series mostly up to 28.7 µM
Summary of the method: as §1

CP194 = conditions: P. falciparum in erythrocytes, SYBR Green DNA, 72 h; series mostly up to 28.7 µM
Summary of the method: as §1

CP201 = conditions: P. falciparum in erythrocytes, SYBR Green DNA, 72 h; series mostly up to 28.7 µM
Summary of the method: as §1

CP203 = conditions: P. falciparum in erythrocytes, SYBR Green DNA, 72 h; series mostly up to 28.7 µM
Summary of the method: as §1

CP211 = conditions: P. falciparum in erythrocytes, SYBR Green DNA, 72 h; series mostly up to 28.7 µM
Summary of the method: as §1

CP217 = conditions: P. falciparum in erythrocytes, SYBR Green DNA, 72 h; series mostly up to 28.7 µM
Summary of the method: as §1

CP215 = conditions: P. falciparum in erythrocytes, SYBR Green DNA, 72 h
Summary of the method: as §1

CP237 = conditions: P. falciparum in erythrocytes, SYBR Green DNA, 72 h
Summary of the method: as §1
Potency means the concentration at half of the fitted maximal effect.

| SMILES | Potency (CP185) | Potency (CP191) | Potency (CP192) | Potency (CP194) | Potency (CP201) | Potency (CP203) | Potency (CP211) | Potency (CP217) | Potency (CP215) | Potency (CP237) |
| --- | --- | --- | --- | --- | --- | --- | --- | --- | --- | --- |
| CCCOc1ccc2nc(NC(=O)OC)sc2c1 | inactive | inactive | inactive | inactive | inactive | inactive | inactive | inactive |  |  |
| COC1C(OC(=O)/C=C/C=C/C=C/C=C/C(=O)O)CCC2(CO2)C1C1(C)OC1CC=C(C)C (centres undefined) |  | 0.0501 µM (active) |  | 0.536 µM (active) | 7.57 µM (active) | 2.69 µM (active) | 0.0379 µM (active) |  | 6.01 µM (active) |  |
| C=CCNC1=C2C[C@@H](C)C[C@H](OC)[C@H](O)[C@@H](C)/C=C(\C)[C@H](OC(N)=O)[C@@H](OC)/C=C\C=C(/C)C(=O)NC(=CC1=O)C2=O | 2.51 µM (active) | 2 µM (active) | 4.26 µM (active) | 4.26 µM (active) | 6.75 µM (active) | 3.79 µM (active) | 3.79 µM (active) | 2 µM (active) | 4.78 µM (active) | 1.26 µM (active) |
